# Reference: PubChem BioAssay AID753 (Emory University Molecular Libraries Screening Center, 2007)
# This is one part of the list. Results filed as inconclusive are left out. A number with no mark means an inactive call.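 How the source made its calls: active means percent of control activity at or below 60%; inconclusive means HPLC trace unusable from injection failure or solvent front hiding peaks; inactive means the rest, plus ubiquitin peak ratio over a set limit.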
# Target: Ubiquitin carboxyl-terminal hydrolase BAP1 (Homo sapiens) (UniProt Q92560)
# Sequence (Q92560 whole entry, looked up): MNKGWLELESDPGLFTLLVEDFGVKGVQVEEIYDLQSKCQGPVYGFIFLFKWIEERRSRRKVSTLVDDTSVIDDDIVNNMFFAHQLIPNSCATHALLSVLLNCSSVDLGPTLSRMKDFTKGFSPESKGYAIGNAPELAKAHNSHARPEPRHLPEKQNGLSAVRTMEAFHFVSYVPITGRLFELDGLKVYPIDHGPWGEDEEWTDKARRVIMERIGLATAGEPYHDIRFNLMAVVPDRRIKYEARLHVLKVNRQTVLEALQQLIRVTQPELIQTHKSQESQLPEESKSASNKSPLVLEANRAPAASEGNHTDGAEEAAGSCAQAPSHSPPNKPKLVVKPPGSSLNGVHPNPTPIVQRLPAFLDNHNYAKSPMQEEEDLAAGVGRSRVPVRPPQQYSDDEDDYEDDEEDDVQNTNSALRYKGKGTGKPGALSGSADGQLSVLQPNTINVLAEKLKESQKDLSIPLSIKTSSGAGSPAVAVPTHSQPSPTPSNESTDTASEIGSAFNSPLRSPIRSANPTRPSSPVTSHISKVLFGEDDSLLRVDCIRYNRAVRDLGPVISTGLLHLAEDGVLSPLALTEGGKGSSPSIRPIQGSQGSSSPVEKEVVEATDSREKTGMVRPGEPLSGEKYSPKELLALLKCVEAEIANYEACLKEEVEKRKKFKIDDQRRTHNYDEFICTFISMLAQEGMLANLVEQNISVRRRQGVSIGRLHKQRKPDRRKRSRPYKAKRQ
# Assay: BAP1 deubiquitinase inhibitors, hit retest, confirmation, orthogonal assay, biochemical, Ub-ethyl ester substrate, HPLC readout (AID 753)
# Conditions: purified BAP1, Ub-ethyl ester hydrolysis, at 20 µM, stronger effect = lower value
smiles,measurement,value
CCCCCn1c(=O)c(C(=O)NCc2ccccn2)c(O)c2ccccc21,% of control activity,112%
